The list is not random: actives were taken first. Their share in the collection is about 6%.
Sfp PPTase inh = Sfp phosphopantetheinyl transferase inhibition. Q9F4F7. Biochemical Sfp PPTase activity, qHTS. Potency, µM, hits mostly inhibitors. hit rate 3.5% among 310,000. AID 1490;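 further: the enzyme is Sfp with the accession as filed and its product quenches rhodamine fluorescence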
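Fluorescence-quenching assay: 15 nM Sfp-PPTase preincubated 15 min at room temperature with compound, then 5 uM rhodamine-CoA and 12.5 uM BHQ-2-labelled YbbR peptide added. Fluorescence (ex 525/em 598 nm) read at start and after 30 min; difference gives rate.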
Tau fibril ThT = tau fibrillization inhibition (ThT binding) | hit rate 2.1% among 270,000 | P10636 | Potency, µM (doses to about 57.4 µM), actives largely listed as inhibitors | AID 1460 | recombinant tau K18 P301L, heparin-induced fibrillization, ThT fluorescence; further: nearly all actives have a fitted effect of over 55% in size
Target sequence (P10636 561-689 P618L limits assumed): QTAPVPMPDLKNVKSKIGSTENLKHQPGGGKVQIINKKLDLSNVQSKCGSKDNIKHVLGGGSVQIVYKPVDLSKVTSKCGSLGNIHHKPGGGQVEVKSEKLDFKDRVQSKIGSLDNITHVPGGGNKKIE
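ThT emission at 510 nm, taken 1 hr after adding 30 uM dye, quantifies aggregates formed when 20 uM heparin acts on human tau K18 P301L for 6 hr at 37 C.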
VDR inh = inhibitors of human vitamin D receptor; P11473; VDR-SRC2-3 peptide fluorescence polarization, 2 h; Potency, µM, most hits filed as inhibitors; hit rate 0.93% among 400,000; AID 504847
Target sequence (P11473 whole entry, looked up): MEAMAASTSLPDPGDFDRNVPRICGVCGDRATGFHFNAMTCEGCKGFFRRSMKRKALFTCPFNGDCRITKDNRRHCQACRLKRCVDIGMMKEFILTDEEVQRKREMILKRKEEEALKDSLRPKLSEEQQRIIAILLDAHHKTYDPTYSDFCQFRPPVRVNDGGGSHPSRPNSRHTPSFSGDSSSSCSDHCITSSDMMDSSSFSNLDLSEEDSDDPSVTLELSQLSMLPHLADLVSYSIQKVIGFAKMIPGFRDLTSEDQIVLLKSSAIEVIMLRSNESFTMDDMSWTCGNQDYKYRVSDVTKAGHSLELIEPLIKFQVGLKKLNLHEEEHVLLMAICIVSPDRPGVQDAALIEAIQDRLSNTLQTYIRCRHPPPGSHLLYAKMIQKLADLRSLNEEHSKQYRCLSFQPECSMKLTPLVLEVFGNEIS
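Reagent solutions, kept cold and dark, are dispensed first; compounds are then pinned in at 23 nl, plates briefly spun, and incubated 2 h at ambient temperature. Inhibition of VDR–SRC2-3 peptide binding is read by fluorescence polarization.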
PLK1 PBD inh = PLK1 (human) polo-box domain binding inhibition; P53350; Plk1 PBD binding of FITC phosphopeptide, fluorescence polarization; Potency, µM, usual class: inhibitors; hit rate 2.8% among 360,000; AID 720504; further: series mostly up to about 57 µM; nearly all actives have a fitted effect of over 65% in size
Tau fluor cs = counter-screen for tau fibril formation inhibitors; tau K18 P301L (four-repeat tau fragment) Alexa594 fluorescence, heparin fibrillization; Potency, µM (doses to about 57.7 µM); hit rate 0.93% among 280,000; further: nearly all actives have a fitted effect of over 55% in size
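Human K18 P301L tau (15 uM unlabeled plus 0.24 uM Alexa 594-labeled, final) in 100 mM sodium acetate pH 7 was mixed with compound and 20 uM heparin and incubated 6 hr at 37 C.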
Tau fibril FP = blocks human tau fibril formation measured by polarization; P10636; K18 P301L tau heparin fibrillization, Alexa594 FP, 6 h; Potency, µM (series often up to 57.7 µM), actives largely listed as inhibitors; hit rate 0.39% among 280,000; AID 1468; further: nearly all actives have a fitted effect of over 55% in size
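K18 P301L tau (15 uM unlabeled/0.24 uM Alexa 594-labeled, final) + compound + heparin 20 uM final; 100 mM NaOAc pH 7; 6 hr 37 C; ThT 30 uM final added, 1 hr RT; FP ex 555/em 632 nm.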
A number is an active result; i = inactive; ? = inconclusive; nt = no result shown; [ ] = dose if it differs, or a comment. The call rests on the fitted dose curve; in most records, active means well fitted curve in the direction sought with a large enough effect; inconclusive means small, poorly fitted or top-dose-only effect, or another doubt; inactive means no such curve, though single readings can be large; an effect the other way counts as inactive or inconclusive.

SMILES | Sfp PPTase inh | Tau fibril ThT | VDR inh | PLK1 PBD inh | Tau fluor cs | Tau fibril FP
COc1ccc([N+](=O)[O-])cc1NC(=S)NC(NC(C)=O)C(Cl)(Cl)Cl (stereo not given) | i | i | i | 26.7µM | i | i
O=C(NC1CCCCCC1)C(=S)NCc1ccccc1 | 56µM | i | ? | 21µM | i | i
CCOc1ccccc1CN1CCc2nc(N3CCN(C)CC3)ncc2C1 | nt | i | i | nt | i | i
CCOc1ccc(OCCn2c(=S)[nH]c3ccccc32)cc1 | i | nt | ? | 13µM | nt | nt
CC1CCC2(CC1)NC(=O)N(CC(=O)Nc1cccc(C#N)c1)C2=O (stereo not given) | nt | nt | i | i | nt | nt
NC(=O)c1cc[n+](CC2=C(C(=O)O)N3C(=O)C(NC(=O)C(c4ccccc4)S(=O)(=O)[O-])C3SC2)cc1 (stereo not given) | i | ? | nt | nt | i | ?
CN(c1ccc(C(=O)N2CCN(c3ccc(F)cc3)CC2)cc1)S(C)(=O)=O | i | i | i | 3.4µM | i | i
CCc1ccc(NC(=O)Cn2ncc3c4ccccc4n(C)c3c2=O)cc1 | i | ? | ? | 24µM | i | i
CC(=O)N1CCn2c3c(c(=O)c4cc(C)ccc42)CCC31 (stereo not given) | i | 25.1µM | ? | i | ? | ?
Cc1ccc(OCCCOc2cccc3cccnc23)cc1C | 89µM | ? | i | i | i | i
O=C(O)c1ccc(-n2cccc2/C=N\NC(=O)c2cc3cc(Br)ccc3o2)cc1 | i | nt | i | 21.2µM | i | i
CCOC(=O)c1ccc(NC(=O)c2c(NCc3sccc3C)sc3c2CCCCC3)cc1 | nt | 32µM | ? | nt | i | i
O=S(=O)(c1ccc2c(c1)OCCO2)N1CCC(n2nnc3cc(F)ccc32)CC1 | i | i | i | 21µM | i | i
CC[N+](C)(C)CC/C=C1/c2ccccc2Sc2ccc(Cl)cc21 | i | i | i | i | i | i
O=C(CCN1C(=O)C2CC=C(Cl)CC2C1=O)N1CCCCC1 (stereo not given) | 89µM | i | i | ? | i | i
Cc1ccc(NC(=S)Nc2cccc3cnccc23)cc1C | 40µM | i | ? | 27µM | i | i
Cc1noc(C)c1COC(=O)CCCc1c[nH]c2ccccc12 | 50µM | i | i | i | i | i
Cc1ccc(SC2=C(Sc3ccc(C)cc3)C(=O)c3ccccc3C2=O)cc1 | 7.08µM | 3.16µM | ? | 1.68µM | 2.51µM[quencher] | 14.1µM
CCOc1ccc2nc(NC(=O)c3ccoc3C)sc2c1 | 89µM | i | i | i | i | i
COc1cccc(-c2nc(S(=O)(=O)c3ccc(Cl)cc3)c(NCc3ccccc3)o2)c1 | nt | i | i | nt | i | i
Cc1ccc(NC(=O)CSc2nsc(SCC(=O)Nc3ccc(C)cc3C)c2C#N)c(C)c1 | i | i | i | i | i | i
O=C1OC(c2ccccc2)C(O)=C1c1ccccc1 (stereo not given) | nt | nt | i | i | nt | nt
Cc1ccc(-n2nc(C)c3c2NC2=C(C(=O)CC(C)(C)C2)C3c2ccccc2OCC(=O)O)cc1 (stereo not given) | i | i | i | 27µM | i | i
CC1=C(c2ccccc2)[N+](=O)C2(CCCC2)N1[O-] | i | i | i | i | i | i
Fc1ccc2cc(-c3ccccc3F)ncc2c1 | nt | nt | i | i | nt | nt
SMILES | Sfp PPTase inh | Tau fibril ThT | VDR inh | PLK1 PBD inh | Tau fluor cs | Tau fibril FP
CSCC[C@H](NC(=O)[C@H](Cc1ccccc1)NC[C@@H](NC[C@@H](N)CS)C(C)C)C(=O)O | i | 25.1µM | 35.5µM | nt | i | ?
Cc1ccc(S(=O)(=O)NNC(=O)c2ccncc2)cc1 | i | i | i | i | i | i
COc1ccc2oc(=O)cc(CN3CCN(c4ccccc4OC)CC3)c2c1 | nt | i | i | nt | i | i
CCn1c2ccccc2c2cc(NC(=O)Cc3ccc(S(=O)(=O)N4CCOCC4)s3)ccc21 | i | ? | i | i | 7.9µM[quencher] | i
CCN(CCNC(=O)Nc1ccc(Cl)cc1)c1ccccc1 | i | ? | i | i | 16µM[quencher] | i
CC(=O)OC[C@@]1(O)C[C@@]23CC[C@@H]4c5ccoc5CC[C@@]4(C)[C@@H]2CCC1C3 | i | i | ? | nt | i | i
COc1cc(/C=N\NC(=O)c2ccc(-c3ccccc3)cc2)ccc1OCC(N)=O | i | nt | i | i | nt | nt
Cc1cccc(-n2ncc(C(=O)NCc3ccco3)c2C2CCN(C(=O)OC(C)(C)C)CC2)c1 | nt | ? | i | nt | i | i
CCCCN(C)CCCNC(=O)C1CCN(S(=O)(=O)CCC)CC1 | nt | i | i | nt | i | i
COc1ccc(NC(=O)COC(=O)CNC(=O)c2cccs2)cc1Cl | nt | nt | i | i | nt | nt
O=C(O)C1C2CCC(CC2)C1C(=O)O (stereo not given) | nt | nt | i | i | nt | nt
CCN1/C(=C/C=C/C=C/c2sc3ccccc3[n+]2CC)Sc2ccccc21 | 45µM | 4µM | ? | nt | 16µM[quencher] | 18µM
CCOC(=O)c1cc2c(=O)n3ccccc3nc2n(Cc2ccco2)c1=NC(=O)c1cccc(C)c1 | nt | i | i | nt | i | i
Cc1ccccc1S(=O)(=O)N1[C@@H](c2ccc(Cl)cc2)C(C(=O)O)=CC[C@H]1c1ccc(Cl)cc1 | nt | nt | ? | 30µM | nt | nt
S=C(Nc1cccc(Cl)c1)N(CCCN1CCCC1)Cc1cccn1Cc1ccc(Cl)cc1 | 63µM | ? | i | i | ? | i
CC[n+]1c(/C=C/Nc2ccccc2)sc2ccccc21 | i | ? | i | i | 28µM[fluorescent] | i
CCc1ccc(NC(=O)N2CC(C)Oc3ccc(C)cc32)cc1 (stereo not given) | nt | i | i | nt | 2.51µM[quencher] | i
CCC(C)(C)n1nnnc1C(c1cc2cc(C)cc(C)c2[nH]c1=O)N1CCCC1 (stereo not given) | 25.1µM | ? | i | i | i | i
COc1cccc([C@@H]2Oc3ccc(Br)cc3C[C@H]2OC(=O)Nc2ccc(C)c(Br)c2)c1 | i | i | i | nt | i | i
CCOc1ccc(-c2nnc(SCC(=O)NCc3ccccc3)nc2-c2ccc(OCC)c(OC)c2)cc1OC | nt | i | i | nt | i | i
c1cc(CNCCCN2CCOCC2)ccn1 | i | i | i | i | i | i
Cc1nc2sc(C(c3ccccc3)N3CC(C)OC(C)C3)c(O)n2n1 (stereo not given) | i | i | i | i | i | i
Cc1cc(Nc2ccccc2)nn1C(=O)c1ccc(Br)cc1 | i | i | i | i | 7.94µM[quencher] | i
COc1ccc(-c2csc(NCCc3nc4cc(Cl)c(N5CCCCC5)cc4n3CCOCCO)n2)cc1 | nt | nt | i | i | nt | nt
Cc1ccc(NC(=O)c2cnc(SCC(=O)N3CCOCC3)n(C)c2=O)cc1C | nt | ? | i | nt | i | i
NCCCC[C@H](NC(=O)[C@@H](Cc1ccccc1)NC(=O)[C@H](Cc1c[nH]c2ccccc12)NC(=O)[C@@H](CCCCN)NC(=O)[C@@H](Cc1c[nH]c2ccccc12)NC(=O)[C@@H](N)Cc1cnc[nH]1)C(N)=O | i | nt | i | nt | nt | nt
CC(C)Nc1nnc(SCc2cc(=O)n3ccsc3n2)s1 | 56µM | i | i | i | i | i
CCCS(=O)(=O)N1CCN(C2Cc3ccccc3C2)CC1 | 89µM | nt | i | i | i | i
CN(C(=O)Cn1cnc2onc(-c3ccc(F)cc3)c2c1=O)c1ccccc1Cl | nt | i | i | nt | ? | i
COc1ccc2c(C)c(CC(=O)N3CCN(C(=O)C4COc5ccccc5O4)CC3)c(=O)oc2c1C (stereo not given) | i | nt | ? | 3.36µM | nt | nt

High-throughput results as filed in PubChem.
